The source of these data is PubChem BioAssay (NCATS).

Several values for one entry are separate records, joined by “and”; a condition that tells them apart may be missing. Equal values may be shown once. Results filed as inconclusive are left out. Activity calls are given as the source filed them. Unless noted, calls come from the whole dose curve.

In test [1] the target is Peroxisome proliferator-activated receptor gamma (Homo sapiens) (UniProt P37231). Briefly: qHTS assay for small molecule agonists of peroxisome proliferator-activated receptor gamma signaling (AID 588536; active = well fitted curve in the direction sought with a large enough effect in the signal ratio, with a control signal flat, not every such curve was filed as active; the % refers to the signal ratio;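 note: 0% = DMSO basal wells and 100% = rosiglitazone at 2 µM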). In outline: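 HEK293 UAS-bla reporter line, 1% charcoal/dextran FBS; titration, 16 h, 37 C; CCF4 loading 2 h RT; fluorescence 460/530 nm. Normalized to rosiglitazone 2 uM = 100%, DMSO = 0%.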

For test [2] the target is unchanged. Briefly: qHTS assay for small molecule antagonists of peroxisome proliferator-activated receptor gamma signaling (AID 588537; active = well fitted inhibition curve with a large enough effect in the signal ratio, with a control signal flat, not every such curve was filed as active; the % refers to the signal ratio; note: potency is the fitted concentration of half-maximal effect). In outline:
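PPARγ-UAS-bla HEK293 cells (3000/well) in 1% charcoal/dextran-stripped FBS are treated with compound, then stimulated with 50 nM rosiglitazone for 16 h at 37 °C. Read-out is CCF4 β-lactamase fluorescence after 2 h at RT. IC50 comes from Hill fits normalised to rosiglitazone and DMSO.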

Test [3] has as its target Vitamin D3 receptor (Homo sapiens) (UniProt P11473). In words: qHTS assay for small molecule antagonists of vitamin D receptor signaling (AID 588541). Note: potency is the fitted concentration of half-maximal effect. In outline: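 VDR-UAS-bla HEK293T cells in 2% charcoal-stripped FBS were stimulated with 1-alpha,25-dihydroxyvitamin D3 (3 nM final) plus compound for 16 h at 37 C. The beta-lactamase CCF4 readout was normalized to 50 nM agonist and DMSO, and Hill fits gave IC50.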

Test [4] has the same target. In words: qHTS assay for small molecule agonists of vitamin D receptor signaling (AID 588543).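 Note: 0% = DMSO basal and 100% = reference agonist control.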 In a few lines: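 GeneBLAzer VDR-UAS-bla HEK293T cells in 2% charcoal-stripped FBS medium were dosed with compound titrations for 16 h at 37 °C; CCF4 β-lactamase readout (405 nm ex, 460/530 nm em). EC50 and efficacy from Hill fits, normalized to 50 nM calcitriol (100%) and DMSO (0%).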

Test [5] can be described thus: qHTS assay for small molecule agonists of retinoid X receptor alpha signaling (AID 588544). The conditions noted are these: HEK293T RXRa-UAS-bla, beta-lactamase reporter, 18 h; 530 nm emission.
Test [6] deals with Retinoic acid receptor RXR-alpha (Homo sapiens) (UniProt P19793). Described as above.
The target in test [7] is Thyroid hormone receptor beta (Homo sapiens) (UniProt P10828). In words: qHTS assay for small molecule agonists of thyroid hormone receptor beta signaling (AID 588545). In outline:
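Agonist activity was read as beta-lactamase CCF4 fluorescence (405 ex, 460/530 em), scaled between DMSO (0%) and 10 nM T3 (100%), then Hill-fitted for EC50 and efficacy. HEK 293 TR-UAS-bla cells in 2% charcoal/dextran FBS medium were exposed 18 h at 37 C.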

Test [8] in a line: qHTS assay for small molecule antagonists of retinoid X receptor alpha signaling (AID 588546; active = well fitted inhibition curve with a large enough effect in the signal ratio, with a control signal flat, not every such curve was filed as active; the % refers to the signal ratio; note: potency is the fitted concentration of half-maximal effect;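 for max response: cells stimulated with 9-cis-retinoic acid as agonist; % is set by controls: 0 for no effect and ±100 for the full control effect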). The conditions noted are these: HEK293T RXRa-UAS-bla, beta-lactamase ratio, antagonist mode; measured here: W530 green channel, cytotoxicity proxy. In outline:
(§1)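 Beta-lactamase reporter inhibition, read as CCF4 fluorescence ratio (ex 405, em 460/530 nm) after 2 h at RT. HEK293T UAS-bla cells, 2500/well, were stimulated with 9-cis-RA at 500 or 100 nM final alongside test compound for 18 h at 37 C.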

Test [9] deals with Retinoic acid receptor RXR-alpha (Homo sapiens) (UniProt P19793). Described as above. The conditions noted are these: HEK293T RXRa-UAS-bla, beta-lactamase ratio, antagonist mode. In outline: as §1
Test [10] has as its target Thyroid hormone receptor beta (Homo sapiens) (UniProt P10828). Briefly: qHTS assay for small molecule antagonists of thyroid hormone receptor beta signaling (AID 588547; active = well fitted inhibition curve with a large enough effect in the signal ratio, with a control signal flat, not every such curve was filed as active; the % refers to the signal ratio; note: potency is the fitted concentration of half-maximal effect;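 for activity change % (negative = inhibition): cells stimulated with 0.4 nM T3 agonist during compound exposure; series mostly up to about 77 µM; % is set by controls: 0 for no effect and ±100 for the full control effect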). The conditions noted are these: TR-UAS-bla HEK293, beta-lactamase ratio, antagonist mode, 18 h. In outline: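 TR-UAS-bla GripTite HEK293 cells in 2% charcoal/dextran FBS medium; compounds 0.59 nM to 92 uM with T3 at 0.4nM final, 18 h at 37 C. Beta-lactamase read by CCF4 fluorescence (460/530 nm); Hill fits gave IC50 and efficacy.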

Chain of Peroxisome proliferator-activated receptor gamma (Homo sapiens) (P37231 whole entry, looked up): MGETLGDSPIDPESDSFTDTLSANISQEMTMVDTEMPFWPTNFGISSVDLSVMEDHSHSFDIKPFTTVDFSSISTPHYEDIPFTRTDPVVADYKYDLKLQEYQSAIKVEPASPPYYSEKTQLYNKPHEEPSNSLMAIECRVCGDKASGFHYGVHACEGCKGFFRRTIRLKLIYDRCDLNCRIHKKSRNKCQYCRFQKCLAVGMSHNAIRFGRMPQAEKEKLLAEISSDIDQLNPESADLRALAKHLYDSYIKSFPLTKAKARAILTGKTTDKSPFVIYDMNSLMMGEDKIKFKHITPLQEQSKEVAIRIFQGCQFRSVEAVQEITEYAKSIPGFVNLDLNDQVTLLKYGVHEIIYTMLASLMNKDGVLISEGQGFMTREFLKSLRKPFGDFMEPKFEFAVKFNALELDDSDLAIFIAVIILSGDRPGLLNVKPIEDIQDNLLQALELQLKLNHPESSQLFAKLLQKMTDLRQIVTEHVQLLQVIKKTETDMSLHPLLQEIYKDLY
Chain of Thyroid hormone receptor beta (Homo sapiens) (P10828 whole entry, looked up): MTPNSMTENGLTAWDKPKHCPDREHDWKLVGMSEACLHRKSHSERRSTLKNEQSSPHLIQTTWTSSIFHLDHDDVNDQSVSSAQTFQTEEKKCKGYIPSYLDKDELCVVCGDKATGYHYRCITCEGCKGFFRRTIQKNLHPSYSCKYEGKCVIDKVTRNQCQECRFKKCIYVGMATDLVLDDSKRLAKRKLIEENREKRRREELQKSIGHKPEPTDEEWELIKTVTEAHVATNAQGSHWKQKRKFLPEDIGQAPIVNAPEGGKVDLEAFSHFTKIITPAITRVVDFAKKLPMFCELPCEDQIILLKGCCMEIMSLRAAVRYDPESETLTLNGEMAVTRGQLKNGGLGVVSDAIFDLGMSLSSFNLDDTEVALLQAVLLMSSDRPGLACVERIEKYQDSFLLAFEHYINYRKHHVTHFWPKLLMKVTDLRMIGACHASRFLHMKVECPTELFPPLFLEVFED
Chain of Retinoic acid receptor RXR-alpha (Homo sapiens) (P19793 whole entry, looked up): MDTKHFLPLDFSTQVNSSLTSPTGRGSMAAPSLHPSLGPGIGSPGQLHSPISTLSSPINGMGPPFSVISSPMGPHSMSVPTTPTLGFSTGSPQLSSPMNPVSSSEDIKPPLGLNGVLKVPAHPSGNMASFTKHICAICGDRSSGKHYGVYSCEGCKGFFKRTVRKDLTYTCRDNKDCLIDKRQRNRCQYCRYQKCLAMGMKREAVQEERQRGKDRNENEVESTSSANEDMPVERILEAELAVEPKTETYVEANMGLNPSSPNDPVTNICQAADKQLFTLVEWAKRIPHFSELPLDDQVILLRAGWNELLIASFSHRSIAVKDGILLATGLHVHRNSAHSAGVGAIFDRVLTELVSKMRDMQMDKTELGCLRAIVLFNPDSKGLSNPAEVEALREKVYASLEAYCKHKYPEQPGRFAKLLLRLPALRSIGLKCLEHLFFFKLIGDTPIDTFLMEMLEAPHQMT

Regarding `CN(C)C(=S)SC(=S)N(C)C`, the molecule was classed as inactive in test [1], in [4], in test [6] and in [7]. Further, the Potency entry in test [2] and in [3] was “inactive” each time. Moreover, the values for the max response in test [5], in test [8] and in [9] were 0.136%, 5.78% and -27.1% (inactive), respectively. Further, the activity change % (negative = inhibition) in test [10] was 10.8% (inactive).
On to `COc1cccc2c1C(=O)c1c(O)c3c(c(O)c1C2=O)C[C@@](O)(C(C)=O)C[C@@H]3O[C@H]1C[C@H](N)[C@H](O)[C@H](C)O1`, for which the figures for the Potency in test [3], in test [9] and in test [10] were 8.91 µM (active), 5.62 µM (active) and 5.01 µM (active), respectively. In addition, in [8], the max response is -11.9%.
As to `CCCCCCc1ccc(O)cc1O`, the result in test [1], in [4], in test [6] and in [7] was inactive. Further, the Potency entry in test [3] is “inactive”. In addition, the max response in test [5] was -14.8% and 0.183%; in [8], 0.899% and 2.91%; in test [9], -14.1% (inactive) and -8.39% (inactive). The activity change % (negative = inhibition) in [10] is -14.5% (inactive) and -21.9% (inactive).
For the molecule `CC(C)(Oc1ccc(Cl)cc1)C(=O)O`, the molecule was called inactive in test [1], in test [4], in test [6] and in [7]. Further, the Potency result in [2] and in test [3] was “inactive” each time. Also, the values for the max response in test [5], in test [8] and in test [9] were -16.7%, -15.3% and 2.91% (inactive), respectively.
As to `C=C(CC)C(=O)c1ccc(OCC(=O)O)c(Cl)c1Cl`, the result in test [7] was inactive.
Consider `C=CCc1ccc(O)c(OC)c1`, for which the molecule was called inactive in test [1] and in [6]. Moreover, in test [2], the Potency entry was “inactive”. The max response in [5] is -13.4% and -16.3%; in test [8], -4.42% and -7.03%; in [9], -1.42% (inactive) and -1.33% (inactive).
Take `CC/C(=C(/CC)c1ccc(O)cc1)c1ccc(O)cc1`: the Potency result in [3] was “inactive”. In addition, the outcome in test [4], in test [6] and in test [7] was inactive. Besides, in [5], the max response was -0.375%.
For the molecule `O=c1ccc2ccccc2o1`, the molecule was called inactive in test [1], in [6] and in test [7]. The Potency entry in test [2] was “inactive”. Moreover, the max response in [5] was -0.417% and -9.49%; in test [8] it was 0.52% and -14.8% and -12.1%; in test [9], 19.9% (inactive) and -2.2% (inactive) and -3.66% (inactive). The activity change % (negative = inhibition) in [10] is -6.73% (inactive) and 13.3% (inactive) and -20.8% (inactive).
Regarding `C[C@]12CC[C@@H]3c4ccc(O)cc4CC[C@H]3[C@@H]1CC[C@@H]2O`, the Potency in test [2] is 39.8 µM (active). Further, the Potency entry in [3] was “inactive”. Moreover, the result in test [4] and in test [6] was inactive. The max response in [5] came to 6.82%.
`O=C1OC(c2ccc(O)cc2)(c2ccc(O)cc2)c2ccccc21`: the Potency in test [2] was 39.8 µM (active). Also, the Potency entry in test [3] was “inactive”. The molecule was called inactive in [4], in test [6] and in test [7]. Also, the max response is 14.6% and 3.81% in test [5]; 6.51% in test [8]; -28% (inactive) in test [9]. Besides, the activity change % (negative = inhibition) in test [10] is -18.5% (inactive) and 8.75% (inactive).
On to `Oc1c(Cl)cc(Cl)cc1Sc1cc(Cl)cc(Cl)c1O`, for which, in [4], the call was inactive. Further, the max response in test [8] is 1.12%. Besides, the Potency in [9] was 25.1 µM (active).
`CC(O)(P(=O)(O)O)P(=O)(O)O`: the Potency entry in test [2] is “inactive”. The max response was -19.3% in test [5], -2.39% in test [8] and -16.3% (inactive) in test [9]. Moreover, the outcome in test [6] and in test [7] was inactive. Further, the activity change % (negative = inhibition) in test [10] is -8.4% (inactive).
